An excerpt weighted towards active compounds, which were near 3.8% of everything screened.
ATXN2 expr inh: ATXN2 expression inhibition; Potency, µM (top dose mostly 57 µM), for the others: at the highest dose activity change, negative = inhibition, hits mostly inhibitors; AID 1745845; HEK-293 ATXN2-luciferase reporter, luminescence, 24 h; 360,000 compounds, 0.72% hits; note: % is set by controls: 0 for no effect and ±100 for the full control effect; nearly all actives have a fitted effect of over 55% in size
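ATXN2-luciferase reporter cells (luciferase flanked by upstream and downstream ATXN2 gene portions) were treated 24 h at 37 °C with compounds at up to 57 uM. SteadyGlo luminescence gave expression; GF-AFC fluorescence gave viability.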
HepG2 viability: kills HepG2 cells in TGF-b inhibitor counter-screen. HepG2 CAGA-GFP viability, ATP luminescence, 18 h. Potency, µM (top dose mostly 46.1 µM), for inactives: top-dose activity change, negative = cytotoxicity, actives largely listed as cytotoxic. 410,000 compounds, 0.76% hits. AID 588856
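CellTiter-Glo luminescence gave cytotoxicity after 18 hours at 37 degrees C. The cells were HepG2 CAGA-GFP in 1% FBS DMEM, stimulated with 500 pg/mL TGF-beta after compound addition. %Activity was normalised to no-cell wells (complete cell-killing) and DMSO (no toxicity), and curves were fitted and classified.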
S2 tox: cell viability loss in ATXN counter-screen | S2 cells (HEK-293 line with an ATXN2-luciferase reporter) viability, CellTiter-Fluor protease fluorescence, 24 h | Potency, µM (series often up to 56.7 µM), actives largely listed as cytotoxic | 400,000 compounds, 0.49% hits | AID 651635; note: nearly all actives have a fitted effect of over 40% in size
TGFb SMAD3 inh: blocks TGF-b signaling | AID 588855 | 410,000 compounds, 1.2% hits | HepG2 CAGA-GFP TGF-b/SMAD3 reporter, GFP fluorescence, 18 h; TGF-beta stimulated, 500 pg/mL final | Potency, µM (titrated, usually from 46.1 µM), without a hit: top-dose activity, negative = inhibition, most hits filed as inhibitors; note: % is set by controls: 0 for no effect and ±100 for the full control effect; nearly all actives have a fitted effect of over 65% in size
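Using HEPG2 CAGA-GFP reporter cells at 1000 cells/well, we pinned test compounds, stimulated with recombinant TGF-beta (500 pg/mL final) and measured total well GFP after 18 h.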
Nrf2 inh: inhibitors of Nrf2 signaling; A549 ARE-Fluc reporter, luciferase luminescence, 18-24 h; Potency, µM (titrated, usually from 46 µM), without a hit: at the highest dose activity change, negative = inhibition, actives largely listed as inhibitors; 360,000 compounds, 2.1% hits; note: % is set by controls: 0 for no effect and ±100 for the full control effect; nearly all actives have a fitted effect of over 60% in size
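Quantitative HTS in A549 cells stably bearing an antioxidant response element-firefly luciferase construct. Inhibition of Nrf2-driven transcription was scored by luminescence after 18-24 h of compound exposure at 37 °C.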
A549 tox: A549 cytotoxicity, counter-screen for Nrf2 inhibitors. A549 ARE-Fluc cells, CellTiter-Fluor viability, 18-24 h. Potency, µM (titrated, usually from 46 µM), inactives show at the top dose activity change, negative = cytotoxicity, hits mostly inhibitors. 390,000 compounds, 0.16% hits. AID 504648; note: % is set by controls: 0 for no effect and ±100 for the full control effect
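A549 ARE-Fluc cells in 5% FBS OPTI-MEM, 5000 cells/well, rested 2 h then exposed to compounds in concentration-response for 18-24 h at 37 °C. Viability by CellTiter-Fluor fluorescence (Ex 405/Em 525) after 30 min; luciferase luminescence (BugLite, 15 min, RT) read afterwards.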
Active calls of the source: *; [ ] = dose if it differs, or a comment. Calls come from the whole dose curve; as a rule, active = well fitted curve in the direction sought with a large enough effect; inconclusive = small, poorly fitted or top-dose-only effect, or another doubt; inactive = no such curve, though single readings can be large; an effect the other way counts as inactive or inconclusive. Potency is the fitted concentration of half-maximal effect.

What do the screens show for `COc1ccc(-c2nc(N3CCN(S(=O)(=O)c4ccccc4)CC3)c3ccccc3n2)cc1`?
HepG2 viability: -1%; TGFb SMAD3 inh: -5%; Nrf2 inh: -14%; A549 tox: -5%

What do the screens show for `Cc1cc(S(=O)(=O)N(Cc2ccc3c(c2)OCO3)CC2CCCO2)ccc1-n1cnnn1` (stereo not drawn)?
ATXN2 expr inh: -4%; HepG2 viability: 6%; S2 tox: inactive; TGFb SMAD3 inh: 3%; A549 tox: -2%

How did Cc1oc(-c2cc(F)ccc2F)nc1CN1CCN(c2ncnc3ccccc23)CC1 do in these assays?
HepG2 viability: -6%; S2 tox: inconclusive; TGFb SMAD3 inh: -23%; Nrf2 inh: 26µM*; A549 tox: -9%

Results for CC12CCC(=O)C=C1CCC1C2C(O)CC2(C)C(c3csc(N)n3)CCC12 (stereo not drawn) ?
ATXN2 expr inh: inconclusive; HepG2 viability: 2%; S2 tox: inactive; TGFb SMAD3 inh: -5%; Nrf2 inh: 23µM*; A549 tox: -3%

What do the screens show for `CCc1cc2c(=O)c(-c3cnn(-c4ccccc4)c3)c(C)oc2cc1OCC(=O)Nc1cccc(C)c1`?
ATXN2 expr inh: inconclusive; HepG2 viability: -2%; S2 tox: 1.8µM*; TGFb SMAD3 inh: 6%; Nrf2 inh: 3%; A549 tox: -3%

Results for Cc1ccc(NC(=O)c2cc(-n3cnnc3)ccc2Cl)cc1 ?
ATXN2 expr inh: -8%; HepG2 viability: -9%; S2 tox: inactive; TGFb SMAD3 inh: 11%; Nrf2 inh: -10%; A549 tox: inconclusive

How did C=CCOc1c(Br)cc(/C=C2\SC(=Nc3ccccc3)NC2=O)cc1OC do in these assays?
HepG2 viability: 16µM*; S2 tox: inconclusive; TGFb SMAD3 inh: inconclusive; Nrf2 inh: -21%; A549 tox: 0%

Results for CCOC(=O)c1ccc(OCC(=O)c2ccc(O)cc2O)cc1 ?
ATXN2 expr inh: 6%; HepG2 viability: -28%; S2 tox: inconclusive; TGFb SMAD3 inh: 3%; Nrf2 inh: inconclusive; A549 tox: -1%

What do the screens show for `Nc1ccc(NC(=O)NC2CCCCC2)cc1[N+](=O)[O-]`?
ATXN2 expr inh: 17%[11.3 µM]; HepG2 viability: 2%; S2 tox: inactive; TGFb SMAD3 inh: 7%; Nrf2 inh: inconclusive; A549 tox: -5%

How did COc1ccc(N2CCN(C(=O)CSc3c4c(nc5ccc(Cl)cc35)CCCC4)CC2)cc1 do in these assays?
ATXN2 expr inh: inconclusive; HepG2 viability: -34%; S2 tox: inconclusive; TGFb SMAD3 inh: inconclusive; Nrf2 inh: inconclusive; A549 tox: -21%

How did O=C(NCc1ccccn1)C1(C(F)(F)F)CC(CCCO)CCCO1 (stereo not drawn) do in these assays?
HepG2 viability: -11%; TGFb SMAD3 inh: 2%; Nrf2 inh: 20%; A549 tox: 0%

How did COc1ccc(Cl)cc1S(=O)(=O)N(C)CC(=O)N1CCOCC1 do in these assays?
ATXN2 expr inh: -10%; HepG2 viability: -12%; S2 tox: inactive; TGFb SMAD3 inh: 5%; Nrf2 inh: 6%; A549 tox: 5%

What do the screens show for `COc1ccc(-c2csc(NC(=O)C3=NN(c4ccccc4)C(=O)CC3)n2)cc1`?
ATXN2 expr inh: inconclusive; HepG2 viability: -19%; S2 tox: inactive; TGFb SMAD3 inh: -5%; Nrf2 inh: 21µM*; A549 tox: inconclusive

Results for CCCc1oc2ccc(NS(=O)(=O)c3ccc(OC)cc3)cc2c1C(=O)OCC ?
HepG2 viability: -105%; TGFb SMAD3 inh: 10µM*; A549 tox: inconclusive

From PubChem
